Source: PubChem BioAssay
The source made the active and inactive calls.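 Rule for the calls, unless noted: active = inhibition of the reporter signal at or above 50%; inactive = inhibition below 50%.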

Assays:
[1] = inhibitors of mutant huntingtin aggregation, primary screen, imaging, exon1htt(103Q)mCFP cells, high-content imaging (AID 483;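 active = visual image review flags a hit and inhibition of aggregation exceeds 20%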;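 note: compound exposure lasted 3 days before fixation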;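 for nuclei count: percent of the per-plate median nuclei count of sample wells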); settings: exon1htt(103Q)mCFP cell line, aggregate imaging, at 2 µM; inhibition of aggregation: stronger effect = higher value; nuclei count: measured here: cell count, toxicity
[2] = inhibitors of E-selectin induction by TNFa, primary screen, imaging, HUVEC, immunofluorescence, MLSMR starter and 10KST1 sets (AID 487;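 active = visually confirmed hit in the image check and inhibition above 20%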;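 for inhibition: signal is fraction of cell area covered by stained E-selectin grains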;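 for nuclei count: 100% = median nuclei count of all wells on the same plate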); settings: HUVEC TNFalpha-induced E-selectin immunofluorescence imaging, at 2 µM; inhibition: stronger effect = higher value; nuclei count: measured here: cell number, toxicity
[3] = target: Voltage-gated potassium channel subunit beta-2 (Rattus norvegicus) (UniProt P62483); experiment: KvBeta enzyme negative modulators, primary screen, biochemical, NADPH fluorescence (AID 622;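 active = fluorescence slope higher than the sample average by over 3 SD, cut at about -0.22 in these data, passing the limit was not always enough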;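 note: slope of raw intensity against log time taken from 70 to 1610 s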); settings: recombinant KvBeta, 4-cyanobenzaldehyde reduction, at 10 µM, stronger effect = higher value
[4] = target: Voltage-gated potassium channel subunit beta-2 (Rattus norvegicus) (UniProt P62483); experiment: KvBeta positive modulators, primary screen, biochemical, NADPH fluorescence (AID 623;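 active = NADPH fluorescence slope more negative than the mean of all samples by about 3 SD, 99.7% confidence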;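 note: fluorescence intensity change per second fitted from 20 to 320 s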); settings: Recombinant KvBeta, NADPH fluorescence decrease slope, 10 min; at 10 µM; stronger effect = lower value
[5] = target: Alpha-2C adrenergic receptor (Homo sapiens) (UniProt P18825); experiment: modulators of alpha2C/GIRK thallium flux, primary screen, cell-based, HEK293 alpha2C/GIRK1/2 (AID 624;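 active = fluorescence slope after compound addition differing from the mean of all screened samples at 99.7% confidence, in either direction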;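 note: slope of fluorescence ratio to pre-addition baseline per second over 15 to 24 s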); settings: thallium flux BTC fluorescence, at 10 µM, actives lie on both sides
[6] = inhibitors of Sendai virus-induced IRF3 signaling, primary screen, TLR/RLR signaling modifier project, cell-based, Sendai virus stimulus, luciferase, 10K MLSCN set (AID 602276;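 active = inhibition at or above 50% at 10 µM; inactive = inhibition below 50%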;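 note: firefly luciferase from ISG56 promoter only with Renilla not read in this screen; 0% = Sendai virus plus DMSO and 100% = medium plus DMSO without virus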); settings: HEK293 RL24 IRF3 luciferase reporter, at 10 µM, stronger effect = higher value
[7] = inhibitors of poly I:C-induced TLR3 signaling, primary screen, cell-based, poly I:C stimulus, luciferase, 10K MLSCN set (AID 602277); settings: HEK293-TLR3 RL24 IRF3 luciferase reporter, at 10 µM, stronger effect = higher value
[8] = target: Muscarinic acetylcholine receptor M4 (Homo sapiens) (UniProt P08173); experiment: compounds altering M4/GIRK thallium flux, either direction, primary screen, M4 allosteric agonist project, cell-based, HEK293 M4/GIRK, BTC-AM (AID 625;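 active = fluorescence slope after compound addition differing from the mean of all tested samples at 99.7% confidence, mostly higher but some lower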;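 note: thallium influx through GIRK channels coupled to M4 in HEK293 cells with BTC-AM dye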); settings: at 10 µM, actives lie on both sides
[9] = inhibitors of larval lipid processing in zebrafish, primary screen, whole organism, PED6 fluorescence, gall bladder and intestine (AID 686;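 active = a full or partial loss of lipid-probe fluorescence in the fish gall bladder, intestine or both, judged by eye; inactive = no fluorescence loss, or compound toxic to the fish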;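 note: larvae 5 to 7 days old with five fish per well; signal comes from phospholipase A2 cleavage of quenched PED6 carried via bile; overnight exposure to compound and PED6 before scoring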); settings: Zebrafish larvae PED6 lipid processing, fluorescence scoring; screened at 20 µM (by protocol)
[10] = DUSP6 inhibitors restoring Erk phosphorylation by chemical complementation, primary imaging in DUSP6-transfected HeLa (AID 609;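 active = compounds giving at least 50% inhibition in the cell-based MKP-3 phosphatase rescue imaging test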;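 for inhibition: phospho-Erk level distribution per well compared with pooled transfected vehicle control wells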); settings: HeLa MKP-3 transfected, phospho-Erk imaging KS statistic, at 10 µM, cells stimulated with TPA for 15 min
[11] = target: Dual specificity protein phosphatase 6 (Homo sapiens) (UniProt Q16828); experiment: as above; settings: HeLa MKP-3 transfected, phospho-Erk imaging KS statistic; at 10 µM; stronger effect = higher value; cells stimulated with TPA for 15 min
Sequence of Dual specificity protein phosphatase 6 (Homo sapiens) (Q16828 whole entry, looked up): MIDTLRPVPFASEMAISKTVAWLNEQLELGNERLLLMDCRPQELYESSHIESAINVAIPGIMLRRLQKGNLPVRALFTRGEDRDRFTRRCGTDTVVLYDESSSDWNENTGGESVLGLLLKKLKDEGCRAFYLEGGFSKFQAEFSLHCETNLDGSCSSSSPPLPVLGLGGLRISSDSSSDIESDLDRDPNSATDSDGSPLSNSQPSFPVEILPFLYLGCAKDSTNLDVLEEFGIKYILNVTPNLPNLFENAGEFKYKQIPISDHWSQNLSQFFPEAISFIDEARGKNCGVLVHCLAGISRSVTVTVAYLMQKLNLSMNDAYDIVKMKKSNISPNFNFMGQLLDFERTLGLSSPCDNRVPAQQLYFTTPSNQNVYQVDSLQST

Sequence of Alpha-2C adrenergic receptor (Homo sapiens) (P18825 whole entry, looked up): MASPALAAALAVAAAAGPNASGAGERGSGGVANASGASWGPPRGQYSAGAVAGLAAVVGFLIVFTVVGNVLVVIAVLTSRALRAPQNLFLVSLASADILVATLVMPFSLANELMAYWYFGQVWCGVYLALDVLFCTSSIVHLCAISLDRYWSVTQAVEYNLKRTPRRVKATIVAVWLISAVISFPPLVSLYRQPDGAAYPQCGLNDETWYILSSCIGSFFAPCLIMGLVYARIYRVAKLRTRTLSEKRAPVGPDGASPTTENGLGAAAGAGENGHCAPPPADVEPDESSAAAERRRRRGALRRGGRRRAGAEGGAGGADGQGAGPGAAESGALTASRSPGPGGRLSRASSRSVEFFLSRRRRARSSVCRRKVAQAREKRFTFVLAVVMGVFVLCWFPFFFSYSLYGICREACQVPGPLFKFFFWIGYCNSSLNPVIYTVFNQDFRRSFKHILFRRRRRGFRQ
Sequence of Muscarinic acetylcholine receptor M4 (Homo sapiens) (P08173 whole entry, looked up): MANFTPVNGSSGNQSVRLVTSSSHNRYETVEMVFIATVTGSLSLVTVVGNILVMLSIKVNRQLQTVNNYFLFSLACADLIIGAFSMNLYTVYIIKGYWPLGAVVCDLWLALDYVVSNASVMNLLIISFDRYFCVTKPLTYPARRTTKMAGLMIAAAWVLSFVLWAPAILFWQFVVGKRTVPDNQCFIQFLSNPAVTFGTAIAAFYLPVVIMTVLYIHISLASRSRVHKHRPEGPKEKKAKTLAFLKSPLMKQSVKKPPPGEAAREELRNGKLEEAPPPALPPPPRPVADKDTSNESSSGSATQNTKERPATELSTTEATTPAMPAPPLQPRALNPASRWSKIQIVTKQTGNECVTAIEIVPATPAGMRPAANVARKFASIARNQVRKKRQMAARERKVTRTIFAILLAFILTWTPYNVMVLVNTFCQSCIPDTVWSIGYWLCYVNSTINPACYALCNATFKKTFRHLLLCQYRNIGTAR
Sequence of Voltage-gated potassium channel subunit beta-2 (Rattus norvegicus) (P62483 whole entry, looked up): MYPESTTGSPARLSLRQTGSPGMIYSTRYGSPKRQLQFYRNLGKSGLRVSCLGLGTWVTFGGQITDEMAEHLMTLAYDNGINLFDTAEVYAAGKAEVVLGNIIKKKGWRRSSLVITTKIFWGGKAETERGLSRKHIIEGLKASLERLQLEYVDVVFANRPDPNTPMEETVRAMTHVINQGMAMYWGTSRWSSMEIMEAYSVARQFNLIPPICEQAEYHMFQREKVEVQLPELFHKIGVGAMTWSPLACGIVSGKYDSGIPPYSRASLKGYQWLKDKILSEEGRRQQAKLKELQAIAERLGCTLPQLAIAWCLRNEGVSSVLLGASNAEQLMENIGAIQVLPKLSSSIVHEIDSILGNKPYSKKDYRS

## O=C1[C@@H]2C(c3ccccc3Cl)=NO[C@@H]2C(=O)N1Cc1ccccc1
[1]
  inhibition of aggregation: -2.9% (inactive)
  nuclei count: 90.6%
[2]
  inhibition: -238% (inactive)
  nuclei count: 213%
[3]
  fluorescence slope: -0.328 (inactive)
[4]
  NADPH fluorescence slope: -5.7e-05 (inactive)
[5]
  slope: 0.00529 (inactive)
[6]
  inhibition: 9.22% (inactive)
[7]
  inhibition: 12.2% (inactive)

## COc1ccc(CN2CC(C(=O)NCc3ccccn3)CC2=O)cc1 (stereo unspecified)
[3]
  fluorescence slope: -0.582 (inactive)
[4]
  NADPH fluorescence slope: -2.5e-07 (inactive)
[8]
  fluorescence slope: 0.00691 (inactive)
[6]
  inhibition: 14.9% (inactive)
[7]
  inhibition: 23.4% (inactive)

## O=C(Nc1cc(Cl)ccc1Cl)c1noc2c1CCCC2
[3]
  fluorescence slope: -0.601 (inactive)
[4]
  NADPH fluorescence slope: -9e-06 (inactive)
[5]
  slope: 0.00618 (inactive)
[6]
  inhibition: -3.4% (inactive)
[7]
  inhibition: 26.6% (inactive)

## Cc1cc(C)cc(-n2ccnc2SCC(=O)Nc2ccc3c(c2)OCCO3)c1
[3]
  fluorescence slope: -0.57 (inactive)
[4]
  NADPH fluorescence slope: -3.9e-05 (inactive)
[8]
  fluorescence slope: 0.00517 (inactive)
[6]
  inhibition: 1.38% (inactive)
[7]
  inhibition: -4.03% (inactive)

## O=C(C1CCN(S(=O)(=O)c2cnc[nH]2)CC1)N1CCN(c2ncccn2)CC1
[3]
  fluorescence slope: -0.353 (inactive)
[4]
  NADPH fluorescence slope: -7e-05 (inactive)
[5]
  slope: 0.00534 (inactive)
[9]
  outcome: inactive
[6]
  inhibition: -35.5% (inactive)
[7]
  inhibition: 88.9% (active)

## Clc1ccc(-c2nnc3sc(-c4ccc(Br)o4)nn23)cc1
[1]
  inhibition of aggregation: 10.6% (inactive)
  nuclei count: 97.9%
[2]
  inhibition: -136% (inactive)
  nuclei count: 181%
[3]
  fluorescence slope: -0.346 (inactive)
[4]
  NADPH fluorescence slope: 2.1e-05 (inactive)
[5]
  slope: 0.0087 (inactive)
[6]
  inhibition: 6.08% (inactive)
[7]
  inhibition: -13% (inactive)

## Cc1ccccc1-c1nc(CS(=O)(=O)CC(=O)N(C)C2CCCCC2)c(C)o1
[3]
  fluorescence slope: -0.49 (inactive)
[4]
  NADPH fluorescence slope: -3.4e-05 (inactive)
[5]
  slope: 0.00717 (inactive)
[6]
  inhibition: -5.9% (inactive)
[7]
  inhibition: -32.7% (inactive)

## CCCNC(=O)C1CN(S(=O)(=O)c2ccccc2)CCN1S(=O)(=O)c1ccccc1 (stereo unspecified)
[3]
  fluorescence slope: -0.512 (inactive)
[4]
  NADPH fluorescence slope: -3.4e-05 (inactive)
[5]
  slope: 0.00614 (inactive)
[6]
  inhibition: 9.56% (inactive)
[7]
  inhibition: 19% (inactive)

## CCC(C)(NC(=O)c1ccc(=O)[nH]c1)C(=O)NC1CCCC1 (stereo unspecified)
[3]
  fluorescence slope: -0.551 (inactive)
[4]
  NADPH fluorescence slope: -5e-05 (inactive)
[5]
  slope: 0.00548 (inactive)
[6]
  inhibition: 8% (inactive)
[7]
  inhibition: 24.2% (inactive)

## O=C(CSc1nc2c(sc3ccccc32)c(=O)n1Cc1ccco1)NCC1CCCO1 (stereo unspecified)
[3]
  fluorescence slope: -0.58 (inactive)
[4]
  NADPH fluorescence slope: -4.5e-05 (inactive)
[8]
  fluorescence slope: 0.00708 (inactive)
[6]
  inhibition: 19.7% (inactive)
[7]
  inhibition: 20.3% (inactive)

## CN(C)CCOC(c1ccccc1)c1ccccc1
[2]
  inhibition: -7% (inactive)
  nuclei count: 124%
[10]; measured here: cell density z-score
  z-score: -0.686
[10]; measured here: nuclear c-Myc green intensity z-score
  z-score: 0.456
[10]; measured here: nuclear pErk red intensity z-score, stronger effect = higher value
  z-score: 0.78
[11]
  inhibition: 5.42% (inactive)
[3]
  fluorescence slope: -0.465 (inactive)
[4]
  NADPH fluorescence slope: -4.4e-05 (inactive)
[5]
  slope: 0.00555 (inactive)
[6]
  inhibition: 11.6% (inactive)
[7]
  inhibition: 38.5% (inactive)

## CC(=O)N1CCc2cc(S(=O)(=O)NCCC(=O)NC3CCCc4ccccc43)ccc21 (stereo unspecified)
[3]
  fluorescence slope: -0.388 (inactive)
[4]
  NADPH fluorescence slope: -4e-05 (inactive)
[5]
  slope: 0.00543 (inactive)
[9]
  outcome: inactive
[6]
  inhibition: -3.18% (inactive)
[7]
  inhibition: -2.7% (inactive)
